Source: PMC4336329 (PLoS ONE, 2015)
Among all 310,000 compounds or so, about 14,000 (4.5%) showed an effect of 50% or more. The effect is printed as a negative number. The entries come from a sample that favours strong results as a whole.

What follows are compounds tested against human ether-à-go-go-related gene (hERG) potassium channel (human, UniProt Q12809) (assay: primary screen, population patch clamp on CHO cells stably expressing hERG; higher = less effect of the substance).
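Further: peak tail current of the secondary pulse compared with the same well before compound.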

Sequence of human ether-à-go-go-related gene (hERG) potassium channel (Q12809 whole entry, looked up): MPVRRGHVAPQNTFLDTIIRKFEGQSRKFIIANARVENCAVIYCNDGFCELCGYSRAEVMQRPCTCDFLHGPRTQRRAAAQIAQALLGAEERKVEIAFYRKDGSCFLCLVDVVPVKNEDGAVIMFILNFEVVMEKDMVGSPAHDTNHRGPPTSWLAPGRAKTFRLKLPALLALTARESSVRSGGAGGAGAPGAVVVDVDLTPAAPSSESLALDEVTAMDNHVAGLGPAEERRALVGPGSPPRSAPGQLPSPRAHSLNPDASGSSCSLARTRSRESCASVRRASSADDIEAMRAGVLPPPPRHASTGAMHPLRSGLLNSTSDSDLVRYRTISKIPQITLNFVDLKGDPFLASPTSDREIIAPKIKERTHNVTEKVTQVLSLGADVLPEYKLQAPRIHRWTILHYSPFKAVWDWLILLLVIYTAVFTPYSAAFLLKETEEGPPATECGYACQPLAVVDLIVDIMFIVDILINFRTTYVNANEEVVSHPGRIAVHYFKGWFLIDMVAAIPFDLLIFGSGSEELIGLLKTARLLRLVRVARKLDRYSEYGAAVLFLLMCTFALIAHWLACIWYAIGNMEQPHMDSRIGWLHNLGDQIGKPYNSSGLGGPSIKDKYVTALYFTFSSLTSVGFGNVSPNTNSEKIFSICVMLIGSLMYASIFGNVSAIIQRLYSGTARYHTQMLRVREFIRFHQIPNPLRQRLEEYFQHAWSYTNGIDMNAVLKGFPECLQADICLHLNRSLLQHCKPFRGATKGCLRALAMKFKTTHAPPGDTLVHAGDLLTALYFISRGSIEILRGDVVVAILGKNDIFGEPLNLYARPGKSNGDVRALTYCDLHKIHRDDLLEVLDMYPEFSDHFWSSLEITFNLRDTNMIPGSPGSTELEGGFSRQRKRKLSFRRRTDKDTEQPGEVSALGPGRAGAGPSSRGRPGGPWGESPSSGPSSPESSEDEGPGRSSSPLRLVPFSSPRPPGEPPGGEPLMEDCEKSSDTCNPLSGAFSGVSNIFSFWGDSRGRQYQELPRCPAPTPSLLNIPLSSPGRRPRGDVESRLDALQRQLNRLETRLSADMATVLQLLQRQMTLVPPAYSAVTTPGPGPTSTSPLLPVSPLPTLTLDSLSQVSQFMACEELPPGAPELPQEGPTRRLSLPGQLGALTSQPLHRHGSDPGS

Structure (SMILES) | hERG current change (%, negative = inhibition) at 10uM [%]
C=C1C(=O)C=C2CN(C(=O)c3ccccc3)[C@@](Cc3ccc(F)cc3)(C(=O)OC)[C@@H]12 | -3.22
O=C(CSCc1c(F)cccc1Cl)Nc1ccccc1C(=O)N1CCOCC1 | 5.4
O=C(CSc1ccc(-c2ccco2)nn1)Nc1ccc(F)cc1F | -65.8
N#C/C(Cn1c[n+](NC(=O)Nc2ccccc2)cn1)=N/O.[Cl-] | 16.2
CCCCN1C=C(C(=O)OC)C(c2ccccc2C(F)(F)F)C(C(=O)OC)=C1 | -1.84
Cc1ccc(C(=O)N2CCC(C(=O)c3c(C)cc(C)cc3C)CC2)cc1 | -38.5
COc1cccc(O)c1CN1CCCC(C(=O)c2ccccc2SC)C1 (stereo not drawn) | -44.1
COc1ccc(-c2nnc(NC(=O)c3ccc(S(=O)(=O)N4CCCc5ccccc54)cc3)o2)cc1 | 0.175
COc1ccc(-n2c(CN3CCC(C)CC3)nc3ccc([N+](=O)[O-])cc3c2=O)c(OC)c1 | 4.93
O=c1[nH]c(=S)n(CCC2=CCCCC2)c(O)c1/C=N/N1CCOCC1 | -41.8
CCOc1ccccc1N1CCN(C(=O)CNC(=O)c2ccccc2F)CC1 | -51.1
Cc1cccc(NC(=O)CN2C(=O)COc3ccc(Cl)cc32)c1C | 8.74
COc1ccccc1N1CCN(CCCCNC(=O)c2ccc3ccccc3c2)CC1.Cl | -79.6
Cc1cc(-c2ccccc2)n2ncnc2n1 | 12.5
Fc1ccc(OCc2nc(-c3cccs3)no2)cc1 | -9.58
CC(C)(C)OC(=O)NNc1c2ccccc2nc2ccccc12 | -27.7
CN(CCNC(=O)c1cc2c(-c3ccccc3F)nn(C)c2s1)C1CCCCC1 | -50.8
COC(=O)Cn1c(=O)cnc2ccccc21 | -2.96
Cc1ccc(S(=O)(=O)C2(C(=O)Nc3cccc(F)c3)CC2)cc1 | 0.141
O=S(=O)(NCCc1ccccc1)c1ccc(-n2cnnn2)cc1 | -56.7
Nn1c(CSc2nc3ccccc3o2)nnc1CSc1nc2ccccc2o1 | -22.8
Cc1cccc(OCC(O)CN2CC3(C)CC2CC(C)(C)C3)c1 (stereo not drawn) | -67.6

Structure (SMILES) | hERG current change (%, negative = inhibition) at 10uM [%]
O=C(C1CC(=O)N(c2ccccc2)C1)N1CCCCCC1 (stereo not drawn) | 13
CN1C(=O)Cc2cc(S(=O)(=O)N3CCN(c4cccc(Cl)c4)CC3)ccc21 | 15.3
COc1cc(CCC(=O)OCc2ccccc2C#N)cc(OC)c1OC | 7.42
CN(C)S(=O)(=O)c1cccc(NC(=O)CNC2CCCCC2)c1.O=C(O)C(=O)O | 5.24
O=C(CN1CCN(Cc2ccccc2)CC1)Nc1cccc(Br)c1 | -51.7
COc1ccc(-c2c(C)n([O-])c3c([n+]2=O)CCCC3)c(OC)c1 | 6.26
COc1cc(NC(=O)c2cccnc2)c(Cl)cc1NC(=O)c1ccc(Cl)cc1 | -0.00342
COc1ccc(F)c(CN2CCN(CCc3ccccc3)C(CCO)C2)c1 (stereo not drawn) | -55.9
CCc1ccc(NC(=O)C/C(C)=N/NC(=O)COc2ccc(C)cc2Br)cc1 | -30.5
Cc1nn(Cc2ccc(Cl)cc2Cl)c(C)c1NC(=O)NC12CC3CC(CC(C3)C1)C2 | 7.38
COc1ccc(-n2cc(CNCCCn3ccnc3)c(-c3ccccc3Cl)n2)cc1 | -44.9
CC(C)C(=O)c1cn(Cc2ccccc2C#N)c2ccccc12 | -10.8
CC(C)Cc1ccc(S(=O)(=O)N2CCN(C(=O)c3ccco3)CC2)cc1 | -11.1
COc1ccc(/C=C/C(=O)NCCCN2CCCC2)cc1 | -44.5
COc1ccccc1C1CC(c2cccs2)=Nc2ccccc2S1 (stereo not drawn) | 14.4
CCOc1cc(C(=O)N/N=C(\C)Cc2ccc(OC)cc2)cc(OCC)c1OCC | -3.15
COC(=O)c1ccc(N2CCc3ccccc32)c([N+](=O)[O-])c1 | 10.5
CCN(C(=O)c1ccc(C)c(Br)c1)c1ccccc1 | -20.5
COc1cccc2cc(C(=O)C3=C(O)C(=O)N(c4cc(C)on4)C3c3cccs3)oc12 (stereo not drawn) | 22.9
COc1ccc(CC2(CO)CCN(C(C)COc3ccccc3)CC2)cc1 (stereo not drawn) | -82
CCOP(=O)(c1ccccc1)c1nc(-c2ccc(F)cc2)oc1N1CCCCC1 (stereo not drawn) | -56.6
COc1cccc(NC(=O)Cn2c(=O)n(C)c(=O)c3sc4c(c32)COC(C)(C)C4)c1 | 6.82

Structure (SMILES) | hERG current change (%, negative = inhibition) at 10uM [%]
COc1cccc(Cl)c1NC(=O)N1CCN(c2cc(C)nc3ccccc23)CC1 | -75.3
C/C(=N\NC(=O)c1ccccc1O)c1ccc(Br)s1 | 11
O=c1[nH]c(/C=C\c2ccc(O)c(O)c2)nc(O)c1[N+](=O)[O-] | 16.2
COc1ccc(CC(O)CC2c3c(cc4c(c3OC)OCO4)CCN2C)cc1.Cl (stereo not drawn) | -78.9
Cl.OC(CN1C2=NCCN2c2ccccc21)c1ccccc1 (stereo not drawn) | -42.7
O=C(CSc1ccc(-c2ccc(Br)cc2)nn1)N1CCOCC1 | -18.7
O=C(NCCOc1ccccc1)c1ccccc1SCC(=O)N1CCCC1 | 14.9
Cc1cc(C)c(S(=O)(=O)/N=C2/C=C(Sc3ncn[nH]3)C(=O)c3ccccc32)cc1C | 18.2
Cc1ccc(CNC(=O)C2CCN(C(=O)Nc3ccccc3)CC2)cc1 | -16.3
CC/C(C)=N/NC(=O)c1[nH]c2ccc(C)cc2c1-c1ccccc1 | 0.516
Cc1ccc(C(=O)NC(=S)Nc2ccccc2C)cc1 | -0.104
COC(=O)Nc1ccc(S(=O)(=O)N2CCC(Cc3ccccc3)CC2)cc1 | 1.4
CCN(CC)CCN(C(=O)c1ccc2ccccc2c1)c1nc2ccc(F)cc2s1.Cl | -12.7
C=CCN1C(=O)NC(=O)C(CCc2ccncc2)(CCc2ccncc2)C1=O | -41.8
Cc1cc([N+](=O)[O-])ccc1NC(=O)c1sc2ncn(CC(=O)N3CCOCC3)c(=O)c2c1C | -0.176
CCCCc1cc2c(cc1NC(=O)CN1CCCCC1)OCCO2.Cl | 3.82
Cl.O=C(COc1ccc(Cl)cc1)N(c1ccc(Cl)cc1)C1CN2CCC1CC2 (stereo not drawn) | -65.1
COc1ccc(S(=O)(=O)N2CCC(C(=O)NCc3ccco3)CC2)cc1C | 8.26
CCCN(Cc1cc2ccc(C)cc2[nH]c1=O)S(=O)(=O)c1ccccc1 | 6.34
CCn1cc(CN2CCCC(C(=O)c3ccc(-c4ccccc4)cc3)C2)cn1 (stereo not drawn) | -59.1
CN(C(=S)NC(=O)/C=C/c1ccc(F)cc1)C1CCCCC1 | 4.54
CCCc1nc(SCC(=O)Nc2cc(C)on2)c2c(=O)n(C)c(=O)n(C)c2n1 | -2.26

Structure (SMILES) | hERG current change (%, negative = inhibition) at 10uM [%]
O=C(O)CCN1C(=O)c2ccc(Oc3ccc([N+](=O)[O-])cc3)cc2C1=O | 4.85
CCc1nc2cc([N+](=O)[O-])c([N+](=O)[O-])cc2[nH]1 | -14.5
Cc1cc(/C(O)=C2\C(=O)C(=O)N(CCN(C)C)C2c2ccncc2)ccc1OCc1ccccc1 (stereo not drawn) | 3.21
CCOc1ccccc1CNC(=O)c1ccc(Sc2ccc(Cl)cc2)c(NC(C)=O)c1 | -19.4
O=C(Nc1cccc(-c2nc3ccccc3s2)c1)c1cccs1 | -53.1
Cc1c(C)n(CC(O)CNCCO)c2ccccc12.O=C(O)C(=O)O (stereo not drawn) | 5.33
CCOC(=O)c1cccc(NC(=O)c2ccc(F)cc2F)c1 | -16.1
COc1ccc(Nc2nc(N3CCCC3)c3ccccc3n2)cc1.Cl | -70
Cc1nn(Cc2ccc(Cl)cc2Cl)c(C)c1NC(=O)Cn1nc([N+](=O)[O-])c(Cl)c1C | 1.33
CCOc1ccccc1/C=N/NC(=O)c1nnn(-c2nonc2N)c1CN1CCC(C)CC1 | 9.08
O=C(N/N=C/c1ccc(OC2CSC2)cc1)c1ccccc1 | -13.6
O=C1NC2(CCCCC2)C(=O)N1/N=C/c1ccc(O)cc1O | -16.7
CC1=C(C(=O)N(C)C)C(c2ccccc2OC(F)F)NC(=O)N1 (stereo not drawn) | 3.49
O=c1[nH]c(=O)n(CCC2=CCCCC2)c(O)c1C=NCCCn1ccnc1 | -17.6
COc1cccc2c1OCC(C(=O)Nc1nccs1)=C2 | -0.366
CC(C)C1N=C(c2ccc3c(c2)OCO3)CC(c2ccccc2O)N1 (stereo not drawn) | -20.5
COc1ccc(CN(C(=O)c2cccs2)C(C(=O)NC2CCCCC2)c2ccc3ncccc3c2)cc1 (stereo not drawn) | -47.9
CSc1ccc(C(=O)C2CCCN(Cc3ccn[nH]3)C2)cc1 (stereo not drawn) | -26.6
CCCC(=O)c1ccc(-c2ccccc2)cc1 | -4.95
CNCC(=O)N1CCN(c2ncc(C(F)(F)F)cc2Cl)CC1.Cl | -22.3
CC(C)Cc1nnc(NC(=O)CCC(=O)N2CCC3(CC2)OCCO3)s1 | 12.3
